Our source for the Potency values is PubChem BioAssay (Tox21).

Inconclusive results are not listed. Where a call stands in place of a potency, no number is given. Calls of active or inactive are those of the source. Calls come from the whole dose curve; as a rule, active = well fitted cell-killing curve with a large enough effect in the repeat runs; inconclusive = weak or mixed curves; inactive = flat fitted curve, though single readings scatter.

The nature of this experiment: qHTS RealTime-Glo MT Cell Viability Assay in HepG2 cells - 16 hour (AID 1224885). Note: nearly all actives have a fitted effect of over 50% in size. The note with it: RealTime-Glo luminescence; series mostly up to 76.8 µM. From the text:
U.S. Tox21 Program National Center for Advancing Translational Sciences [NCATS] NIH Chemical Genomics Center [NCGC] U.S. Environmental Protection Agency [EPA] National Institutes of Environmental Health Sciences [NIEHS] National Toxicology Program [NTP] U.S. Food and Drug Administration [FDA] Tox21 Assay Overview: Measure of cell viability is critical in the cell-base assay. Analysis of cell viability is necessary for the characterization of cell responses to cytotoxic drugs and environmental stress. A RealTime-Glo MT Cell Viability Assay to monitor cell viability in real time of continues cell culture during 40 hours of compound treatment was used to screen Tox21 10K library compounds in HepG2 cells. The RealTime-Glo MT Cell Viability Assay is a nonlytic, homogeneous, bioluminescent method to measure cell viability in real time using a simple, plate-based method. The assay involves adding NanoLuc luciferase and a cell-permeant prosubstrate to cells in culture. Viable cells reduce the proprietary prosubstrate to generate a substrate for NanoLuc luciferase. This substrate diffuses from cells into the surrounding culture medium, where it is rapidly used by the NanoLuc Enzyme to produce a luminescent signal. The signal correlates with the number of viable cells, making the assay well suited for cytotoxicity studies.
Tox21 Assay Protocol Summary: The mixture of HepG2 cell suspension and reagents were dispensed at 600cells/6 ul/well in 1536-well tissue culture treated black solid bottom plates using a Multidrop dispenser. After the assay plates were incubated at a 37 C/5% CO2 incubator for 5 hours, 23 nL of compounds dissolved in DMSO, positive and negative controls was transferred to the assay plate by a pintool work station. The plates were incubated at 37 C for 40 hours. The luminescence intensity were measured at 0h, 8h, 16h, 24h, 32h and 40h time points using ViewLux plate reader during compound treatment.
Turning to `O=C(c1ccccc1)c1ccc2n1CCC2C(=O)O` (stereo not given), the Potency result was “inactive”.
The value for `C1CCC2OC2C1` (stereo not given) was “inactive”.
The result for `CC(C)(C)c1ccc(S)cc1` reads “inactive”.
The result for `CCCCCCCCCO` reads “inactive”.
For `O=C1Nc2cc(Cl)ccc2Oc2ccccc21`, the Potency entry was “inactive”.
The result for `O=C(O)Cc1cc(I)c(Oc2ccc(O)c(I)c2)c(I)c1` reads “inactive”; that for `CC(C)c1cccc(C(C)C)c1NC(=O)NS(=O)(=O)c1cc(C(C)(C)O)co1`, “inactive”; that for `CN(c1nccc(=O)[nH]1)C1CCN(c2nc3ccccc3n2Cc2ccc(F)cc2)CC1`, “inactive”.
The value for `CC1(C)CCC(C)(C)c2cc(NC(=O)c3ccc(C(=O)O)cc3)ccc21` was “inactive”; that for `CC1=CCC(C(C)C)C=C1` (stereo not given) was “inactive”.
The result for `N#CCc1cccc(C(F)(F)F)c1` reads “inactive”.
For `FC(F)(F)C(F)(F)C(F)(F)C(F)(F)C(F)(F)C(F)(F)CCI`, the Potency result was “inactive”.
For the compound `CN1CCN(C2=Nc3ccccc3Sc3ccc(Cl)cc32)CC1`, the Potency result is “inactive”.
The value for `Cc1ccc(C(N)=O)cc1N` was “inactive”.
The value for `OCCC1CCCCN1` (stereo not given) was “inactive”; that for `Cc1cc(O)ccc1N` was “inactive”.
The result for `CCCCOc1ccc(CC(=O)NO)cc1` reads “inactive”.
With `O=C(Cl)c1c(Cl)cccc1Cl`, the Potency entry is “inactive”.
The result for `O=C1CCCCCO1` reads “inactive”.
The value for `Cc1ccc(C)o1` was “inactive”; that for `CC(=O)Nc1ccc(/C=N/NC(N)=S)cc1` was “inactive”.
The value for `CCCCOC(=O)/C=C\C(=O)OCCCC` was “inactive”; that for `N#Cc1cc2ccccc2c2ccccc12` was “inactive”; that for `Cc1ccccc1N=Nc1ccc(N=Nc2c(O)ccc3ccccc23)c(C)c1` was “inactive”.
Consider `O=C(NS(=O)(=O)/C=C/c1cccs1)c1ccc(F)cc1Br`, for which the Potency result is “inactive”.
`C=CCCCCCC`: the Potency entry was “inactive”.
The result for `c1ccc(CNCc2ccccc2)cc1` reads “inactive”.
The result for `Oc1ccc(C(O)CNCCCCCCNCC(O)c2ccc(O)c(O)c2)cc1O` (stereo not given) reads “inactive”; that for `Cc1nc2ccccc2n1Cc1ccc(Cl)cc1`, “inactive”.
On to `CC(C)NCC(O)c1cc(O)cc(O)c1` (stereo not given), for which the Potency result was “inactive”.
The result for `CC(=O)O[C@@H]1C(=O)O[C@@H]2[C@H]1OC(=O)[C@@H]2OC(C)=O` reads “inactive”.
The result for `O=C(O)[C@@H]1[C@H]2C[C@H]3c4[nH]c5ccccc5c4CCN3C[C@@H]2CC[C@@H]1O` reads “inactive”; that for `CC(C)CC=O`, “inactive”; that for `CCCCOC(=O)c1ccccc1C(=O)OCC(CC)CCCC` (stereo not given), “inactive”.
The value for `CCCCC(CC)COCCCN` (stereo not given) was “inactive”.
For the compound `CC(C)c1ccc2c(C(C)C)cc(C(C)C)c(S(=O)(=O)O)c2c1`, the Potency entry is “inactive”.
The result for `CC(C)(C)c1cc(CO)cc(C(C)(C)C)c1O` reads “inactive”; that for `CCCCCCCCCCCCCCCC(=O)OC/C=C(C)/C=C/C=C(C)/C=C/C1=C(C)CCCC1(C)C`, “inactive”; that for `CCC(=O)OC(C)(C)C1CC=C(C)CC1` (stereo not given), “inactive”.
Regarding `SC1CCCC1`, the Potency result is “inactive”.
